We go through 35 molecules from PubChem BioAssay AID1053118 (Broad Institute, 2014).

Potency and affinity values are given separately. Calls of active or inactive are those of the source.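 How the source made its calls: active means fitted half-maximal concentration for ATP signal loss at most twice the top valid dose; inconclusive means flat curve between -70 and -30%, or an invalid fit; inactive means flat within ±30%, wrong direction, or potency past limit.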

This experiment in a line: viability loss in HepG2 hepatoma cells – cell-based, cherry-picks, set 5, cytotoxicity control, dose response (AID 1053118).

For the molecule `CCOC(=O)C1=C(C)Nc2nc3ccccc3n2C1c1ccncc1` (stereo not given), the call was inactive. With `CO[C@H]1CN(C)C(=O)c2cc(NC(=O)Nc3ccc(Cl)c(Cl)c3)ccc2OC[C@@H](C)NC[C@@H]1C`, the molecule was called inactive. Take `N#C[C@H]1[C@H](c2ccccc2C2=CCCCC2)[C@H](CO)N1S(=O)(=O)c1ccccc1`: the molecule was classed as inactive. With `O=C(CC1Nc2ccccc2NC1=O)Nc1ccc2c(c1)OCO2` (stereo not given), the outcome was inactive. As to `CN(C)C(=O)c1ccc(-c2ccc3c(c2)[C@H]2[C@H](CCN2C(=O)c2ccc(F)cc2)[C@@H](CO)N3C)cc1`, the molecule was classed as inactive. In the case of `O=C(c1cccnc1)N1C[C@H]2[C@@H](c3ccccc31)[C@H](CO)N2CC1CCCC1`, the result was inactive. Consider `CCc1nc2c(OCCc3cccc(OC)c3)cccn2c1N(C)C(=O)c1ccc(C)cc1`, for which the outcome was inactive. Regarding `C[C@@H]1CN([C@H](C)CO)C(=O)c2cc(-c3ccccc3)cnc2O[C@H]1CN(C)Cc1ccccc1`, the result was inactive. Turning to `Nc1c(C(=O)NCc2ccco2)nnn1Cc1ccccc1`, the call was inactive. The same measure for `N#C[C@@H]1[C@@H](c2ccccc2C2=CCCCC2)[C@H](CO)N1S(=O)(=O)c1ccccc1`: “inactive”; for `C[C@@H]1CN([C@@H](C)CO)C(=O)c2cc(NC(=O)C3CCCCC3)ccc2O[C@@H]1CN(C)Cc1ccc(-c2ccccc2)cc1`: “inactive”. As to `CC(C)NC(=O)N(C)C[C@H]1Oc2ccc(NC(=O)CCN3CCOCC3)cc2C(=O)N([C@H](C)CO)C[C@@H]1C`, the call was inactive.

Consider `O=C(NCc1ccccc1)c1ccc(-c2cn[nH]c2)c2ccoc12`, for which the molecule was classed as inactive. The result for `COC(=O)C[C@@H]1CC[C@@H]2[C@H](COc3ccc(NC(=O)Cc4cccs4)cc3C(=O)N2C)O1` reads “inactive”. The same measure for `C[C@H](CO)N1C[C@H](C)[C@H](CN(C)C)Oc2cc(C#C[C@@H](C)O)ccc2S1(=O)=O`: “inactive”. Consider `COc1ccccc1N(CC(=O)N(CC(C)C)CC(C)C)S(=O)(=O)c1cccs1`, for which the molecule was called inactive. Turning to `COCC(=O)Nc1ccc2c(c1)C(=O)N(C)[C@@H]1CC[C@H](CC(=O)NCc3ccccc3Cl)O[C@@H]1CO2`, the molecule was classed as inactive. On to `CN(C)c1ccc(-c2ccnc3c2CC(C)(C(=O)NCC2CC2)O3)cc1` (stereo not given), for which the call was inactive. As for `C=CCC[C@H](Cc1ccc(F)cc1)C(=O)OC[C@H](Cc1c[nH]c2ccccc12)NC(=O)[C@@H](CC=C)CC(=O)N[C@@H](CO)Cc1ccccc1`, the result was inactive. Regarding `O=S(=O)(c1ccccc1F)N1CC[C@@H]2[C@H]1c1cc(-c3cccc(F)c3)ccc1N[C@@H]2CO`, the call was inactive. As for `Cc1cccc(NC(=O)Nc2ccc(S(=O)(=O)Nc3onc(C)c3C)cc2)c1`, the molecule was called inactive. In the case of `COCC(=O)Nc1ccc2c(c1)C(=O)N(C)[C@H]1CC[C@H](CC(=O)NCc3ccccc3Cl)O[C@H]1CO2`, the result was inactive.

For `Cc1cc(C)c(S(=O)(=O)Nn2cnnc2)c(C)c1`, the call was inactive. Turning to `COc1cccc(-c2ccc3c(c2)[C@@H]2[C@@H](CCN2S(=O)(=O)c2cccc(OC)c2)[C@@H](CO)N3)c1`, the result was inactive.

As to `CC(C)(C)c1cc(Cl)c(O)c(NC(=S)NC(=O)c2cccnc2)c1`, the outcome was inactive. Take `COc1ccc(CCNC(=O)C2CCN(Cc3nc(-c4ccccc4F)oc3C)CC2)cc1OC`: the call was inactive. In the case of `C[C@H]1CN([C@@H](C)CO)C(=O)c2cc(-c3ccccc3)cnc2O[C@@H]1CN(C)Cc1ccccc1`, the result was inactive. As for `Cn1cnc(S(=O)(=O)N2CCN(c3ccccc3)CC2)c1`, the call was inactive. The same measure for `COC(=O)C[C@H]1CC[C@H]2[C@@H](COc3ccc(NC(=O)Cc4cccs4)cc3C(=O)N2C)O1`: “inactive”; for `Cc1ccc(CS(=O)Cc2ccc(C(=O)NC3CCCC(C)C3C)o2)cc1` (stereo not given): “inactive”; for `N#Cc1ccc(-c2ccc3c(c2)[C@@H]2[C@@H](CCN2S(=O)(=O)c2cccc(F)c2)[C@@H](CO)N3)cc1`: “inactive”. In the case of `CCOC(=O)c1nnn(-c2ccc(OC)cc2)c1N`, the molecule was called inactive. The same measure for `Cc1ccccc1S(=O)(=O)N1CC[C@H]2[C@H](CO)Nc3ccc(-c4ccc(C#N)cc4)cc3[C@H]21`: “inactive”; for `COc1ccc(CN(C2CCCC2)S(=O)(=O)c2ccc(-n3cnnn3)cc2)cc1OC`: “inactive”. Consider `C[C@@H]1CN([C@@H](C)CO)C(=O)c2cc(-c3ccccc3)cnc2O[C@@H]1CN(C)Cc1ccccc1`, for which the molecule was called inactive.
